A selection: hits, their analogues and other compounds. The true share with any hit is near 2.6%.
APOBEC3G inh: inhibitors of human APOBEC3G DNA deaminase. Q9HC16. recombinant A3G, ssDNA deamination FAM/TAMRA fluorescence. inhibition, % at 20 µM. hit rate 0.28% among 330,000;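 active = inhibition of at least 40% at 20 µM, with no more than 30% in the related APOBEC3A deaminase screen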
APOBEC3A inh: inhibitors of human APOBEC3A DNA deaminase. P31941. recombinant A3A, FAM/TAMRA ssDNA deamination fluorescence. inhibition, % at 20 µM. hit rate 0.41% among 330,000. AID 493011;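 active = at least 40% inhibition at 20 µM here, with at most 30% in a related deaminase screen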
Target sequence (P31941 whole entry, looked up): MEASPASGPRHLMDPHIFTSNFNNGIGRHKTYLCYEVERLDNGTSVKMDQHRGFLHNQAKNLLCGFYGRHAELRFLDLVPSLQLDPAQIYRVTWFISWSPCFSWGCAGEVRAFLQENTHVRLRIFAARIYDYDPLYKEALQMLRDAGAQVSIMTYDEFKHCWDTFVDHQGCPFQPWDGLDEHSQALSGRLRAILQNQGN
PABP1 MLLE inh: blocks PAM2 peptide binding to the PABP1 MLLE domain; P11940; GST-MLLE / FITC-PAM2 fluorescence polarization; inhibition, % at 20 µM; hit rate 0.36% among 360,000; in the data active = inhibition above about 35%, passing the limit was not always enough
PHOSPHO1 block: PHOSPHO1 (human) inhibition | Q8TCT1 | hit rate 1.1% among 290,000 | inhibition, % at 13.3 µM | recombinant PHOSPHO1, absorbance phosphatase assay; in the data active = inhibition above about 60%
Target sequence (Q8TCT1 whole entry, looked up): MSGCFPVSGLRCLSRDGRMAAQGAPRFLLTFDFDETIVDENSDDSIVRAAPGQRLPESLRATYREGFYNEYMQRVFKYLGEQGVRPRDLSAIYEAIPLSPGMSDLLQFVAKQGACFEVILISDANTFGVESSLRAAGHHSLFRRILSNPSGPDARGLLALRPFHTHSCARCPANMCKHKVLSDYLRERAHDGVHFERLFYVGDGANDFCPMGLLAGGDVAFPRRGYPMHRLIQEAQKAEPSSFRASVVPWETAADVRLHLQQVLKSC
eIF4H FP inh: inhibitors of RNA binding by human eIF4H. Q15056. eIF4H fluorescence polarization binding assay. inhibition, % at 35 µM. hit rate 0.94% among 290,000. AID 2012;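 also: calls also rest on retests at 20 µM and on dose response follow-up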
PABP FP inh: PABP-poly(A) binding inhibition; calls only at 35 µM; P11940; hit rate 1% among 290,000; AID 2014; PABP-poly(A) RNA binding, fluorescence polarization;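 also: calls also rest on retests at 20 µM and on dose response follow-up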
A3G conf: APOBEC3G (human) deaminase inhibition, confirmed; shares compounds with APOBEC3G inh; recombinant A3G ssDNA deaminase, UDG/FAM-TAMRA fluorescence; inhibition, % at 20 µM; hit rate 72% among 890;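 active = inhibition reaching a set limit in any replicate at 20 µM, the limit being 80% of the first screen's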
UDG A3G counter: inhibits E. coli UDG, flagging false APOBEC3G inhibitors; inhibition, % at 20 µM; UDG counterscreen, FAM/TAMRA oligo fluorescence; 710 tested, under 10 active; shares compounds with APOBEC3G inh; AID 504715;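 active = compounds giving 40% or more inhibition at 20 µM in any one of the three replicates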;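 also: inhibitors lower the FAM signal released by uracil excision and alkaline cleavage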
Hits are given with their value; i = inactive; nt = no result given; + = active, no number. Unless noted, no rule for the calls is given here.

SMILES	APOBEC3G inh	APOBEC3A inh	PABP1 MLLE inh	PHOSPHO1 block	eIF4H FP inh	PABP FP inh	A3G conf	UDG A3G counter
COc1cc(NC(=O)COc2ccc(-n3cnnn3)cc2)c(OC)cc1Cl	i	i	i	i	i	i	nt	nt
OC(c1ccccc1)(c1ccccc1)c1nccc2ccccc12	nt	nt	i	nt	nt	nt	nt	nt
CC(=O)c1sc2nc(-c3cccs3)ccc2c1N	44.5	i	i	73.1	i	i	30.6	i
COc1cccc(CN(C)C(=O)C2CC(=O)N(c3ccc4c(c3)OCCO4)C2)c1 (stereo not given)	i	i	i	nt	nt	nt	nt	nt
COc1ccccc1NNC(=O)C(O)(c1ccccc1)c1ccccc1	56	i	i	i	i	i	i	nt
O=C(CN1CCN(c2ccc(O)cc2)CC1)Nc1ccc(SC(F)F)cc1	43	i	i	i	i	i	i	nt
COC(=O)c1ccccc1NC(=O)c1sc(=S)n(C)c1N	40.1	i	i	90.1	i	i	41.3	i
O=C(OCCCOC(=O)c1ccccc1O)c1ccccc1O	i	i	nt	i	i	i	nt	nt
CN(C(=O)CSc1ccc2c(c1)OCCO2)c1ccccc1	i	i	i	nt	nt	nt	nt	nt
NNC(=O)CNC(=O)Nc1n[nH]c(=S)s1	nt	nt	i	nt	nt	nt	nt	nt
CCSc1n[nH]c(=S)s1	52	i	i	i	i	i	59	i
N[C@@H](Cc1cc(I)c(Oc2ccc(O)c(I)c2)c(I)c1)C(=O)O	i	i	i	i	i	i	nt	nt
Cc1ccc(-n2c(CCc3nc4ccccc4[nH]3)n[nH]c2=S)cc1	52.3	i	i	80.6	i	i	i	nt
C/C(CCc1ccc2c(c1)OCO2)=N\NC(=O)c1ccccc1Br	i	i	i	i	i	i	nt	nt
O=C(Nc1cc(S(=O)(=O)N2CCOCC2)ccc1N1CCCCC1)c1ccc(Cl)cc1	59	i	i	nt	nt	nt	68	i
COCCCN(CCCN)Cc1ccco1	71.1	i	i	i	i	i	i	i
COC(=O)N1CCc2c(sc(NC(=O)C3COc4ccccc4O3)c2C(N)=O)C1 (stereo not given)	50	i	i	nt	nt	nt	21	i
O=C(COc1ccc(Cl)cc1)Nc1nc(-c2ccncc2)cs1	42.2	i	i	i	i	i	i	nt
CC(C)CC(=O)N[C@H](C(=O)N[C@H](C(=O)N[C@@H](CC(C)C)[C@@H](O)CC(=O)N[C@@H](C)C(=O)N[C@@H](CC(C)C)[C@@H](O)CC(=O)O)C(C)C)C(C)C	75	i	i	i	i	i	i	nt
CC(=C/c1ccccc1)/C=N/n1c(-c2ccncc2)n[nH]c1=S	61	i	i	i	i	i	94	i
COc1cccc(N2CCN(CC(=O)Nc3ccc(SC(F)F)cc3)CC2)c1	i	i	i	i	i	i	nt	nt
CCOC(=O)C1=C(COc2ccccc2)NC(=O)NC1c1ccc(Cl)cc1 (stereo not given)	i	i	i	i	i	i	nt	nt
COc1cc(OC)c(C2CC(=O)N3CN(c4ccccc4C)CSC3=C2C#N)cc1OC (stereo not given)	44	i	nt	i	i	i	i	nt
N#Cc1cccn1-c1nccs1	i	i	i	i	i	i	nt	nt
COc1cc2cc3c(N)c(C(=O)Nc4sc(C)c(C)c4C#N)sc3nc2cc1OC	47.8	i	i	i	88.7	+	26.6	i
SMILES	APOBEC3G inh	APOBEC3A inh	PABP1 MLLE inh	PHOSPHO1 block	eIF4H FP inh	PABP FP inh	A3G conf	UDG A3G counter
CCOC(=O)c1ccc(NC(=O)CC2Sc3ncnn3C2=O)cc1 (stereo not given)	42	i	42	i	i	i	50	i
CS(=O)(=O)c1ccc(-c2nn[nH]n2)cc1	i	i	i	i	i	i	nt	nt
CC(=O)Nc1cccc(NC(=O)Nc2ccc(C(C)=O)cc2)c1	i	i	i	i	i	i	nt	nt
O=S(=O)(/N=S1/CC=CCN1S(=O)(=O)c1ccccc1)c1ccccc1 (stereo not given)	62	i	i	i	i	i	75	i
CC(=O)n1c(-c2ccccc2)c(-c2ccccc2)n(C)c1=O	i	i	i	nt	nt	nt	nt	nt
Cc1ccc(CN(Cc2ccccc2)C(=S)NCC(=O)NCc2cccnc2)o1	45	i	i	i	i	i	i	i
CC1=Nn2c(nnc2-c2n[nH]c3c2CCC3)SC1	i	i	i	i	i	i	nt	nt
CC(C)(O)c1[nH]c2ccc(C#N)cc2c1C(C)(C)O	i	i	nt	i	i	i	nt	nt
CC(C)CN1CCC(CNC(=O)CCc2nnc(Cc3c[nH]c4ccccc34)o2)CC1	i	i	i	i	i	i	nt	nt
CCOC(=O)CSc1nc2cc(OC)ccc2cc1C#N	i	i	i	i	i	i	nt	nt
COc1ccc(-c2nc(=S)[nH][nH]2)cc1	62	i	i	96	i	i	95	i
COc1ccccc1-c1nn2c(C3COc4ccccc4O3)nnc2s1 (stereo not given)	51	i	i	92	i	i	i	i
O=C(CC1CCCC1)Nc1cc(S(=O)(=O)N2CCOCC2)ccc1O	57	i	i	nt	nt	nt	33	i
COc1cc(-c2nc(=S)[nH][nH]2)cc(OC)c1OC	62	i	i	i	i	i	94	i
O=C1C(NS(=O)(=O)c2ccccc2)=C(N2CCN(c3ccc(F)cc3)CC2)C(=O)c2ccccc21	i	i	i	i	i	i	nt	nt
CCN1CCN(c2nc(-c3ccccc3Cl)nc3ccccc23)CC1	44	i	i	i	i	i	i	i
CN(CC(=O)Nc1n[nH]c(=S)s1)S(=O)(=O)c1cccc2cccnc12	75.4	i	i	60.4	i	i	95.1	i
CC(O)(c1cccnc1)c1nc(-c2cccc(C(F)(F)F)c2)cs1 (stereo not given)	nt	nt	i	nt	nt	nt	nt	nt
Oc1ccc(-c2cn3c(n2)SCC3)cc1O	59	i	i	80	i	i	76	i
Cc1ccc(OCCC(=O)Nc2ccc(F)c(Cl)c2)cc1	i	i	i	i	i	i	nt	nt
Cc1ccc(C)c(NC(=O)CN(C)C(=O)c2ccc(-n3cncn3)c([N+](=O)[O-])c2)c1	68.9	i	i	nt	nt	nt	i	i
COC(=O)C1=C(C(=O)OC)[C@@H]2Nc3ccccc3[C@@]23C[C@@H](C(=O)OC)N=C3N1	i	i	i	i	i	i	nt	nt
CCc1ccc(CN2CCC(C(=O)Nc3ccc(Oc4ccccc4)nc3)CC2)o1	41	i	i	i	i	i	i	nt
COC(=O)c1ccc(CSc2n[nH]c(=S)s2)o1	50	i	i	102	i	i	59	i
CC(=O)NCCc1nc2cc(NC(=O)c3cccs3)ccc2n1C	i	i	i	i	i	i	nt	nt
O=C(c1ccccc1)N1CCC(=O)N1c1ccccc1	40	i	i	i	i	i	i	i
Cc1cc(C)n2c(=S)[nH]nc2n1	92	i	i	96	i	i	90	i
S=c1[nH]nc(-c2cccnc2)n1/N=C/c1cccs1	40.6	i	i	i	i	i	80.8	i

Source: PubChem BioAssay
